# Test results: PubChem BioAssay AID1159580 (chemical genetic matrix, 2015)
# Hit rate of the full screen: of about 5,500 compounds, about 2,000 (36%) were called active. About 18% were inconclusive and are not listed. This is one part of the list. Unmarked numbers belong to inactive results. No stated cut-off is given here; in the data, active means normalized growth mostly below about 0.91 (no sharp cut-off); inconclusive means no clear call, values can overlap the other calls; inactive means mostly above about 0.92.
# Test: chemical genetic growth profiling, strain panel (AID 1159580);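 further: tested at 20 µM; growth read once vehicle control cultures reached saturation at 30 °C; 1 = growth at the plate median or of vehicle wells; lower values mean less growth of the strain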
# Settings: S. cerevisiae deletion strains, growth OD
# [1] = locus YDL101C, strain DUN1, active compounds read low
# [2] = locus YHR030C, strain SLT2, active compounds read low
smiles,measurement,setting,value
COC(=O)C1=C(Nc2ccc(Cl)cc2)CSC1,normalized growth,"locus YAL013W, strain DEP1, active compounds read low",0.956
same,normalized growth,"locus YBR229C, strain ROT2, active compounds read low",0.967
same,normalized growth,"locus YCL061C, strain MRC1, active compounds read low",0.959
same,normalized growth,[1],0.941
same,normalized growth,"locus YDL134C, strain PPH21, active compounds read low",0.773 (active)
same,normalized growth,"locus YDR150W, strain NUM1, active compounds read low",0.929
same,normalized growth,"locus YEL061C, strain CIN8, active compounds read low",0.771 (active)
same,normalized growth,"locus YGR078C, strain PAC10, active compounds read low",0.949
same,normalized growth,[2],0.203 (active)
same,normalized growth,"locus YHR087W, strain rtc3, active compounds read low",0.962
same,normalized growth,"locus YJL187C, strain SWE1, active compounds read low",0.902 (active)
same,normalized growth,"locus YJR075W, strain HOC1, active compounds read low",0.911
same,normalized growth,"locus YKL190W, strain CNB1, active compounds read low",0.834 (active)
same,normalized growth,"locus YLR039C, strain RIC1, active compounds read low",0.455 (active)
same,normalized growth,"locus YLR058C, strain SHM2 (second series), active compounds read low",0.969
same,normalized growth,"locus YLR085C, strain ARP6, active compounds read low",0.368 (active)
same,normalized growth,"locus YLR262C, strain YPT6, active compounds read low",0.468 (active)
same,normalized growth,"locus YML094W, strain GIM5, active compounds read low",0.833 (active)
same,normalized growth,"locus YMR219W, strain ESC1, active compounds read low",0.972
same,normalized growth,"locus YMR263W, strain SAP30, active compounds read low",0.953
same,normalized growth,"locus YMR307W, strain GAS1, active compounds read low",0.417 (active)
same,normalized growth,"locus YNL153C, strain GIM3, active compounds read low",0.965
same,normalized growth,"locus YNL298W, strain CLA4 (second series), active compounds read low",0.676 (active)
same,normalized growth,"locus YNL322C, strain KRE1, active compounds read low",0.97
same,normalized growth,"locus YNR030W, strain Alg12, active compounds read low",0.759 (active)
same,normalized growth,"locus YOL006C, strain TOP1, active compounds read low",0.522 (active)
same,normalized growth,"locus YPL055C, strain LGE1, active compounds read low",0.811
same,normalized growth,"locus YPL241C, strain CIN2, active compounds read low",0.742 (active)
same,normalized growth,"locus YPR135W, strain CTF4, active compounds read low",0.314 (active)
Clc1ccccc1N/N=C\Cc1nnnn1-c1ccccc1,normalized growth,"locus YAR019C, strain CDC15, active compounds read low",0.982
same,normalized growth,"locus YBL105C, strain PKC1, active compounds read low",0.966
same,normalized growth,"locus YBR135W, strain CKS1, active compounds read low",0.962
same,normalized growth,"locus YBR136W, strain MEC1, active compounds read low",0.966
same,normalized growth,"locus YBR160W, strain CDC28, active compounds read low",0.97
same,normalized growth,"locus YDL017W, strain CDC7, active compounds read low",0.98
same,normalized growth,"locus YDL028C, strain MPS1, active compounds read low",0.972
same,normalized growth,[1],0.976
same,normalized growth,"locus YDL108W, strain KIN28, active compounds read low",0.974
same,normalized growth,"locus YDL132W, strain cdc53, active compounds read low",0.953
same,normalized growth,"locus YDL214C, strain PRR2, active compounds read low",0.904
same,normalized growth,"locus YDR052C, strain DBF4, active compounds read low",0.974
same,normalized growth,"locus YDR054C, strain cdc34, active compounds read low",0.96
same,normalized growth,"locus YDR226W, strain ADK1, active compounds read low",0.972
same,normalized growth,"locus YDR477W, strain SNF1, active compounds read low",0.898
same,normalized growth,"locus YER123W, strain YCK3, active compounds read low",0.729
same,normalized growth,"locus YER133W, strain GLC7, active compounds read low",0.91
same,normalized growth,"locus YFL009W, strain cdc4, active compounds read low",0.965
same,normalized growth,"locus YFL029C, strain CAK1, active compounds read low",0.966
same,normalized growth,"locus YFR003C, strain YPI1, active compounds read low",0.97
same,normalized growth,"locus YFR019W, strain FAB1, active compounds read low",0.831
same,normalized growth,"locus YFR028C, strain CDC14, active compounds read low",0.957
same,normalized growth,"locus YGR040W, strain KSS1, active compounds read low",0.91
same,normalized growth,"locus YGR052W, strain FMP48, active compounds read low",0.827
same,normalized growth,"locus YGR092W, strain DBF2, active compounds read low",0.282 (active)
same,normalized growth,[2],0.924
same,normalized growth,"locus YHR079C, strain IRE1, active compounds read low",0.85
same,normalized growth,"locus YHR082C, strain KSP1, active compounds read low",0.951
same,normalized growth,"locus YHR205W, strain SCH9, active compounds read low",0.863
same,normalized growth,"locus YIL147C, strain SLN1, active compounds read low",0.971
same,normalized growth,"locus YJL095W, strain BCK1, active compounds read low",0.716
same,normalized growth,"locus YJL128C, strain PBS2, active compounds read low",0.951
same,normalized growth,"locus YJL157C, strain FAR1, active compounds read low",0.893
same,normalized growth,"locus YJR016C, strain ILV3, active compounds read low",0.96
same,normalized growth,"locus YJR066W, strain TOR1 (second series), active compounds read low",0.774
same,normalized growth,"locus YJR066W, strain TOR1, active compounds read low",0.888
same,normalized growth,"locus YKL048C, strain ELM1, active compounds read low",0.92
same,normalized growth,"locus YKL067W, strain YNK1, active compounds read low",0.89
same,normalized growth,"locus YKL101W, strain HSL1, active compounds read low",0.889
same,normalized growth,"locus YKL193C, strain SDS22, active compounds read low",0.966
same,normalized growth,"locus YKL203C, strain TOR2, active compounds read low",0.929
same,normalized growth,"locus YLR113W, strain HOG1, active compounds read low",0.923
same,normalized growth,"locus YLR133W, strain CKI1, active compounds read low",0.888
same,normalized growth,"locus YLR403W, strain SFP1, active compounds read low",0.814
same,normalized growth,"locus YML070W, strain DAK1, active compounds read low",0.787
same,normalized growth,"locus YMR001C, strain CDC5, active compounds read low",0.967
same,normalized growth,"locus YMR205C, strain PFK2 (second series), active compounds read low",0.92
same,normalized growth,"locus YMR277W, strain FCP1, active compounds read low",0.969
same,normalized growth,"locus YNL006W, strain LST8, active compounds read low",0.98
same,normalized growth,"locus YNL020C, strain ARK1, active compounds read low",0.878
same,normalized growth,"locus YNL161W, strain CBK1, active compounds read low",0.974
same,normalized growth,"locus YNL183C, strain NPR1, active compounds read low",0.89
same,normalized growth,"locus YNL207W, strain RIO2, active compounds read low",0.958
same,normalized growth,"locus YNL222W, strain SSU72, active compounds read low",0.973
same,normalized growth,"locus YNL307C, strain MCK1 (second series), active compounds read low",0.669
same,normalized growth,"locus YOL078W, strain AVO1, active compounds read low",0.962
same,normalized growth,"locus YOL136C, strain PFK27, active compounds read low",0.795
same,normalized growth,"locus YOR061W, strain CKA2, active compounds read low",0.567 (active)
same,normalized growth,"locus YOR119C, strain RIO1, active compounds read low",0.924
same,normalized growth,"locus YOR231W, strain MKK1, active compounds read low",0.845
same,normalized growth,"locus YOR329C, strain SCD5, active compounds read low",0.971
same,normalized growth,"locus YPL031C, strain PHO85, active compounds read low",0.853
same,normalized growth,"locus YPL153C, strain RAD53, active compounds read low",0.832
same,normalized growth,"locus YPL204W, strain HRR25, active compounds read low",0.818
same,normalized growth,"locus YPL209C, strain IPL1, active compounds read low",0.967
same,normalized growth,"locus YPL256C, strain CLN2, active compounds read low",0.99
same,normalized growth,"locus YPR025C, strain CCL1, active compounds read low",0.973
same,normalized growth,"locus YPR106W, strain ISR1, active compounds read low",0.98
same,normalized growth,"locus YPR111W, strain DBF20, active compounds read low",0.963
same,normalized growth,"strain NNK1, active compounds read low",0.992
same,normalized growth,"strain TSCII, active compounds read low",0.963
